Structures are written as SMILES. Hit rate of the full screen: of about 2,000 compounds, about 80 (4%) were called active.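 How the source made its calls: active means aptamer displacement above 40%, near three times the noise of non-fluorescent compounds, on plates passing quality checks; inactive means the rest.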 Not all results are given here.

Beta-adrenergic receptor kinase 1 (Homo sapiens), sequence (P25098 whole entry, looked up): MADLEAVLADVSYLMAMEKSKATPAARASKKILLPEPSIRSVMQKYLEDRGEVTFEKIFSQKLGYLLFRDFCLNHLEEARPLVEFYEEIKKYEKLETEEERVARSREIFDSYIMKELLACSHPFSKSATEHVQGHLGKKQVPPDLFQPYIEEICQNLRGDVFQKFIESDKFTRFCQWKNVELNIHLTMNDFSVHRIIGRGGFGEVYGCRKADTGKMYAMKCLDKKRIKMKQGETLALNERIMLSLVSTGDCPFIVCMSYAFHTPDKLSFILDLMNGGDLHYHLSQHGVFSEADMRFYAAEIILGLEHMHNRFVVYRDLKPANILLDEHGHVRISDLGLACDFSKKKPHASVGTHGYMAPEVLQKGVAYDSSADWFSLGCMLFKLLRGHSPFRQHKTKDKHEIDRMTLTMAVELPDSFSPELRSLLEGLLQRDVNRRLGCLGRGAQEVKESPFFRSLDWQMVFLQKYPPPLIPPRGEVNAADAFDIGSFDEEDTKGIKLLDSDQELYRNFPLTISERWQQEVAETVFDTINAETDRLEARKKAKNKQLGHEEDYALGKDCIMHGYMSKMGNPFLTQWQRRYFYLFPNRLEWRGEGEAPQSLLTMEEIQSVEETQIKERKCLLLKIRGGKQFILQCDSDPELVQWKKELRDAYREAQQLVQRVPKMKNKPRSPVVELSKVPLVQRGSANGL

The assay addresses Beta-adrenergic receptor kinase 1 (Homo sapiens) (UniProt P25098). The assay can be described thus: RNA aptamer-GRK2 binding blockers – biochemical, cherry pick 1, bead flow cytometry, confirmation (AID 504451).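 Further: negative values mostly reflect intrinsic compound fluorescence rather than true enhancement.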 As to conditions: bead-bound GRK2, FAM-aptamer displacement, at 10 µM, active compounds read high. In general terms: A flow cytometer gives signals particle by particle.
`CCOC(=O)C(C)n1cnc2scc(-c3ccc(C)c(C)c3)c2c1=O` (centres undefined): the aptamer displacement was 0.17% (inactive).

For the molecule `COc1ccc(-n2nc(C(=O)NCC(=O)N3CCCCCC3)c3ccccc3c2=O)cc1Cl`, the aptamer displacement was -1.64% (inactive).

For `COc1ccc(Nc2nc(-c3cccnc3)nc3ccccc23)cn1`, the aptamer displacement is 4.02% (inactive).

Consider `Cc1csc(=O)n1CC(=O)OCC(=O)N(CC(C)C)c1c(N)n(Cc2ccccc2)c(=O)[nH]c1=O`, for which the aptamer displacement was -4.19% (inactive).

Turning to `O=S(=O)(Nc1ccc(-c2ccc(N3CCOCC3)nn2)cc1)c1cc(Cl)ccc1Cl`, the aptamer displacement is 1.37% (inactive).

Regarding `CCC(=C/c1sc2ccc3ccccc3c2[n+]1C)/C=C1\Sc2ccc3ccccc3c2N1C`, the aptamer displacement is 101% (active).

As to `COc1ccc(N2CCN(C(CNS(=O)(=O)c3ccc(C)cc3)c3ccccc3)CC2)cc1` (centres undefined), the aptamer displacement is -2.82% (inactive).

In the case of `Cc1ccc(-c2nn(-c3ccccc3)cc2/C=C2\SC(=S)N(CCCCCC(=O)O)C2=O)o1`, the aptamer displacement was -4.86% (inactive).

Regarding `COC(=O)N/N=C/c1ccc(/C=N/NC(=O)OC)cc1`, the aptamer displacement was -0.84% (inactive).

As for `Cc1nc(Nc2ccccc2F)c2nnn(Cc3ccccc3Cl)c2n1`, the aptamer displacement is 0.75% (inactive).

As to `Cc1cc(/C=C2\SC(=O)N(C)C2=O)c(C)n1-c1cccc(C(=O)O)c1`, the aptamer displacement was 10.9% (inactive).

On to `CCN1C(=O)[C@H]2[C@@H](c3ccc(-c4ccc(OC)cc4)cc3)N[C@@](Cc3ccccc3)(C(=O)OC)[C@H]2C1=O`, for which the aptamer displacement was -7.18% (inactive).

On to `COCCn1c(C)cc(C(=O)CN2c3cccc4cccc(c34)S2(=O)=O)c1C`, for which the aptamer displacement was 5.59% (inactive).

In the case of `O=C(COc1ccccc1)NCCc1nc2ccccc2[nH]1`, the aptamer displacement is 22.4% (inactive).

Take `COCCCNC(=O)CNC(=O)c1nn(-c2ccc(OC)cc2)c(=O)c2ccccc12`: the aptamer displacement was -4.54% (inactive).

Consider `COc1cc(C(=O)NCc2ccc3c(c2)cc(C)n3C)cc(OC)c1OC`, for which the aptamer displacement was 0.16% (inactive).

As to `COc1ccc(C(=O)NCCNc2ccc([N+](=O)[O-])cn2)cc1`, the aptamer displacement is -0.48% (inactive).

Regarding `Cc1ccc(C(CNC(=O)Nc2cccc(C)c2)N2CCN(C)CC2)cc1` (centres undefined), the aptamer displacement was -1.91% (inactive).

Turning to `COc1ccccc1NC(=O)CSc1nc2sc3c(c2c(=O)n1-c1ccccc1)CCN(C)C3`, the aptamer displacement is 1.27% (inactive).

As for `CC(=O)c1ccc(OCC(O)CN2CCN(S(=O)(=O)c3cccc(Br)c3)CC2)cc1` (centres undefined), the aptamer displacement is -3.98% (inactive).

On to `O=C(c1ccc(Cl)cc1)c1ccc(OCC(O)CN2CCCCC2)cc1` (centres undefined), for which the aptamer displacement is -0.78% (inactive).

Turning to `O=C1C2N=NN(CC(=O)N3N=C(c4cccc5ccccc45)CC3c3ccccc3)C2C(=O)N1c1ccccc1` (centres undefined), the aptamer displacement is 0.13% (inactive).

As to `O=C(c1cc2cc(F)ccc2[nH]1)N1CCN(c2ccc(F)cc2)CC1`, the aptamer displacement was -3.05% (inactive).

Turning to `Cc1ccccc1CN1CCN(CC(=O)NCc2ccccn2)C1=O`, the aptamer displacement was 0.03% (inactive).

On to `CCOCCCNC(=O)C(NC(=O)CNC(=O)c1ccccc1)c1ccc(OC)cc1` (centres undefined), for which the aptamer displacement is -2.56% (inactive).

Consider `C=C(C)C(=O)Nc1cccc(C2=NOC3(C2)C[C@H](C(N)=O)N(C(=O)C(c2ccccc2)c2ccccc2)C3)c1` (some centres undefined), for which the aptamer displacement is 80.5% (active).

Consider `O=C(CCNC(=O)c1ccccc1)NN=Cc1ccc(Br)o1`, for which the aptamer displacement was 8.12% (inactive).

For the molecule `Cn1c(=O)[nH]c(=O)c2c1nc(N1CCN(C(c3ccccc3)c3ccccc3)CC1)n2CCO`, the aptamer displacement is -8.5% (inactive).

In the case of `O=C(CCS(=O)(=O)c1ccc(Br)cc1)NCCc1ccc(Cl)cc1`, the aptamer displacement was 28% (inactive).

For the molecule `CN(Cc1ccccc1)C(=O)c1cccc(C(=O)N(C)Cc2ccccc2)c1`, the aptamer displacement was -0.51% (inactive).

As for `CCN1/C(=C/c2ccc3ccc(C)cc3[n+]2CC)Sc2ccccc21`, the aptamer displacement was 65.9% (active).

As for `CCCCn1nc(C(=O)OCC(=O)Nc2sccc2C(N)=O)c2ccccc2c1=O`, the aptamer displacement is -3.95% (inactive).

In the case of `O=C(NCC12CC3CC(C1)CC(CNC(=O)N1CCCC1)(C3)C2)N1CCCC1`, the aptamer displacement was -0.31% (inactive).

As to `CC(C)Cn1c(CN(Cc2ccccc2)Cc2ccccc2)nc2c1c(=O)n(C)c(=O)n2C`, the aptamer displacement was 0.47% (inactive).

In the case of `CC(=O)N1CC[n+]2c(-c3ccc([N+](=O)[O-])cc3)csc21`, the aptamer displacement was -2.74% (inactive).

With `CCN1/C(=C\c2ccc3ccccc3[n+]2CC)Sc2cc(C)ccc21`, the aptamer displacement is 75.6% (active).

Consider `O=c1[nH]c(SCc2ccccc2)nnc1-c1ccccc1`, for which the aptamer displacement is -4.45% (inactive).

Consider `Cc1nn(Cc2ccc(F)cc2)c(C)c1NC(=O)c1noc2c1CCc1ccccc1-2`, for which the aptamer displacement was 12.1% (inactive).

Take `O=C(COC(=O)c1ccc(F)cc1F)Nc1ncccn1`: the aptamer displacement was 39.1% (inactive).

`C/C(=N\OCC(=O)O)c1ccc(Cl)cc1`: the aptamer displacement was -4.26% (inactive).

Turning to `O=C(c1cnn(-c2ccc(Cl)cc2)c1)c1ccccc1O`, the aptamer displacement is 0.64% (inactive).

Consider `CCOC(=O)C1CCCN(Cc2nc(N)nc(Nc3ccc(C)cc3)n2)C1` (centres undefined), for which the aptamer displacement is 0.86% (inactive).

On to `C/C(=N\Nc1nc2ccccc2[nH]1)c1cccs1`, for which the aptamer displacement is -0.6% (inactive).

For the molecule `Cn1c(=O)c2c(nc(N3CCOCC3)n2CCNC2=NCCC2)n(C)c1=O`, the aptamer displacement is 5.84% (inactive).

Take `COc1cccc(CN(C)CC(=O)Nc2sc3c(c2C#N)CCC3)c1`: the aptamer displacement was -0.98% (inactive).

Turning to `O=C(O)c1ccc2c(c1)C(=O)N(c1ccc(/C=C/C(=O)c3ccccc3)cc1)C2=O`, the aptamer displacement is 0.79% (inactive).

As to `NC(=O)C1CCN(C(=O)c2ccc3c(=O)n(Cc4cccc(Br)c4)c(=S)[nH]c3c2)CC1`, the aptamer displacement is 2.04% (inactive).

For the molecule `OC(CN=c1sc2ccccc2n1CC(O)COc1ccccc1)COc1ccccc1` (centres undefined), the aptamer displacement is 1.11% (inactive).

For `CC(NC(=O)C1CCCN(S(=O)(=O)c2ccc(-n3cnnn3)cc2)C1)c1ccc(F)cc1` (centres undefined), the aptamer displacement was 1.56% (inactive).

Consider `Cc1nc(C(=O)NCc2ccccc2)sc1C1(C)CC(c2cccnc2)=NO1` (centres undefined), for which the aptamer displacement is -1.29% (inactive).

As for `O=C(Oc1ccc(Br)cc1)c1cccnc1`, the aptamer displacement is -1.31% (inactive).

On to `Cc1ccc(N2C(=O)C3N=NN(CC(=O)N4N=C(c5cccc6ccccc56)CC4c4ccccc4)C3C2=O)cc1` (centres undefined), for which the aptamer displacement was -6.3% (inactive).

Regarding `COc1ccc(Nc2cc(Sc3ccc(OC)cc3)ncn2)cc1`, the aptamer displacement is -1.93% (inactive).

`CCOc1ccccc1C(=O)NCc1ccco1`: the aptamer displacement is -1.88% (inactive).

The values are drawn from PubChem BioAssay AID504451 (NMMLSC, 2011).
